# Measured values taken from the supplement of paper PMC6555819.
# System: PPARg DBDmut:RXRa IVT, anti-PPARg (DBD mutation: PPARg1 K132A/R137A, NR concentration 270 nM, RXRa partner concentration 90 nM)
# Test: PBM binding z-score (relative to random genomic background probes); higher = stronger binding; sequences stand for … in GC…GCGATTGACAGCGTAGAATGAAGG
# How it was run: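 Custom Agilent 4×180K protein-binding microarrays carried double-stranded probes, each with a 34-nt variable region. These regions held direct-repeat seeds, single-nucleotide variants, half-site ablations and random human genomic background sequences. Ligand-free nuclear receptor dimers were incubated on the arrays for 1 h, antibodies against each partner (one per run) detected binding, and scanned fluorescence was regression-normalized. Binding z-scores take the random background probes as reference.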
row,Sequence,PBM binding z-score
1,TCGAGTAGGTTAGGGGCATGCAGAATGGCGTCGA,-0.639
2,TCATATAGGTGAAGGTGAAAGTCGAACGATATGA,1.24
3,GCGACCGGGGCAAAGCAGGTTACCATAAGGTTGG,-1.18
4,CAGACTGGGGCAAGGTTACCATAACGCACAGCCA,1.14
5,CCTAGTTGGTCTAGGTCACACACGCTATAGGTAC,0.258
6,ATATGTAGGTTATCGGGTCATTCCGTTTGCGCAT,4.25
7,CCTAACAGGCCAATCTGGGTCACTCAAGGCTTGA,0.79
8,CCTAGCAGGCCAGGGTCACTCGAGCATTTCGCTT,-0.592
9,CAAACTAGGTCGCGAAAGGTCAAAGTCGAATGAC,1.26
10,ACTAGTTGGTCAGCCGAGGTCACACACAATTCGG,0.481
11,TCTTGTAGATCAATAGAGATTAAGAAAGTGCGCT,0.292
12,ACTAGTTGGTCAGCTGAGGTCAGACACAATTCGG,0.583
13,AGAACGAGGGCACGCTGAGTTGATAGAAGAGTAG,0.756
14,ACTCGGAGGCCAAAGGTCAGAGCTACGCCAGTGA,0.0532
15,TATACAGCGTCAAAGGCCAGAGTACGAATGTCGA,-0.154
16,AGAACGAGGGCACGCTTAGTTGATAGCAGAGTAG,0.457
17,GCTTACGGGTCAAAGCTTATAGCATGAATAGAAT,0.68
18,TGTCAAAGTTCAAAGGTAACATAAGTATCCACAC,1.53
19,AGTCAAAGTTCATCTAGGTACCGTAAGATATGCT,2.26
20,CCTAGTTGGTCAAGGTCACACAAGCTATAGGTAC,1.16

row,Sequence,PBM binding z-score
1,ATATGTAGGTTATCGGGACATTCAGTTTGCGCAT,2.35
2,CCTCACGGGTCAAGGTTATAGCACGGGTGGTACG,0.133
3,TCATATTGGTAAACAGGTGAAAGTCCGTAAGTTA,0.411
4,CTCGAAAGGTCGGTCGAGGTGAGTATACGGATAA,0.0612
5,CGTCCAAGGTCATAGGAGGTCAGTTAAGACAGAT,0.532
6,GATACAGGGTCAGCTAGAGGCCAGAGTTTGGAAA,0.152
7,GCTAGTTGGTCAGTAAAAGGTCACACATCGGTCG,0.0513
8,TCATATAGGTAAAAGGTGGAAGTCGGTGTGGTAA,0.901
9,GCAGACAGGTGAAACGCAGGAAACTCAGGGTGGC,-0.857
10,CCTGCTAGATCAATGGTCAGCTAAAGCAGCTCGC,-1.21
11,GTACCAGGGTGAATAGGTCGTTGATGAGTAGGCG,-0.169
12,TCATATAGGTCAATGCTAGGTGAAAGTCCGATCT,1.25
13,GCTAGCTGGCCATTTGGGTCACTCAATGACGGGC,-0.756
14,TCATATAGGTAAACGTGAAAGTCGAACGATATGA,1.4
15,CAAACTAGGTCAAAGGTCTAAGTCGAGCCAACCA,8.12
16,GCTTACGGGTCATAGGTTATAGCATGAATAGAAT,2.06
17,CAAACTAGGTCACGAAAGGTCAAAGACGAATGAC,4.91
18,CGTCCCAGGTCAATGCTAGGTCAGTGAAAGCATT,-0.129
19,TCTCGGAGGACACGAACGGTCAGAGCTCGACATC,-0.337
20,CCGACTGGGGCATAATGTTACCATAAGCCAGCCC,-0.872
